The list shows a part of the results. Results filed as inconclusive are left out. Active and inactive are the calls of the source. Calls come from the whole dose curve; as a rule, active = well fitted inhibition curve with a large enough effect; inconclusive = small, poorly fitted or top-dose-only effect, or another doubt; inactive = no such curve, though single readings can be large or run the other way.
The compounds below were run against 4'-phosphopantetheinyl transferase ffp (Bacillus subtilis) (UniProt Q9F4F7) (assay: Confirmation qHTS Assay for Inhibitors of Bacillus subtilis Sfp phosphopantetheinyl transferase (PPTase)). Conditions: Sfp PPTase enzymatic assay, qHTS titration; series mostly up to 114 µM.
Chain of 4'-phosphopantetheinyl transferase ffp (Bacillus subtilis) (Q9F4F7 whole entry, looked up): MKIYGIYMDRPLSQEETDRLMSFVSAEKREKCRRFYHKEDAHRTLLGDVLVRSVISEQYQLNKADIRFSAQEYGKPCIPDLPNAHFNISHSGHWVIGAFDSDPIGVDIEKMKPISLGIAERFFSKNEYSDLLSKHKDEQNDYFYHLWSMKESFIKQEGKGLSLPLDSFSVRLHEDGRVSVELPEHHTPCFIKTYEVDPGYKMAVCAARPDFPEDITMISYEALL
Excerpt: The covalent attachment of a phosphopantetheinyl (4'-PP) arm to a variety of synthases and other proteins is a key posttranslational protein modification. The 4'-PP is installed on the proteins post-translationally from coenzyme A (CoA) on a conserved serine residue by action of phosphopantetheinyl transferase (PPTase) enzymes. Phosphopantetheinylation is essential for synthase activity, and removal of the PPTase gene precludes natural product synthesis in microorganisms, or in the case of fatty acid biosynthesis, renders the organism unviable. PPTase enzymes belong to a distinct structural superfamily. Within bacteria, these enzymes are grouped into two classes based upon primary structure, the AcpS-Type and Sfp-Type PPTases.
Sfp-type PPTases, corresponding to an activator of surfactin production in Bacillus subtilis, are responsible for modifying type I polyketide and nonribosomal peptide synthases of prokaryotes. Sfp-type PPTases are responsible for the activation of a variety of pathogen-associated virulence factors. Among these compounds are toxins such as mycolactone from Mycobacterium ulcerans, siderophores such as vibriobactin from Vibrio cholerae or mycobactin from Mycobacterium tuberculosis, as well as the mycolic acids which form the waxy cell wall of Mycobacteria. The biosyntheses of these natural products are considered attractive targets for drug design.
In search of small molecule Sfp-PPTase inhibitors, a fluorescence quenching assay was developed for detection of Bacillus subtilis Sfp-PPTase enzymatic activity in a miniaturized high-throughput format. The consensus ybbr acceptor peptide […] was N-terminally labeled with Black Hole Quencher-2 (BHQ-2) and used in combination with rhodamine-labeled coenzyme A as a co-substrate.
Inhibition of Sfp-PPTase was detected by recording the fluorescence intensity change over a 30-minute reaction period at a 525 nm excitation and 598 nm emission. Reagents were supplied by Michael Burkart and Timothy Foley, University of California at San Diego.
Assay Submitter: Michael Burkart, University of California, San Diego
Screening Center PI: Austin, C.P.
Screening Center: NIH Chemical Genomics Center [NCGC]
Assay Buffer: 50 mM Hepes-Na pH 7.6, 10 mM MgCl2, 0.01% Nonidet P-40, and 0.01% BSA.
3 uL of Sfp-PPTase enzyme (final concentration 15 nM) and 1 uL of substrate mixture (final concentration for rhodamine-CoA and BHQ-2-YbbR 5 uM and 12.5 uM, respectively) dispensed in columns 1, 2, 5 - 48. Columns 1 and 2 used to generate neutral control (uninhibited reaction)
Three uL of reagents, consisting of buffer (in columns 3 and 4 as negative control) and Sfp-PPTase (in columns 1, 2, 5 - 48) were dispensed into 1,536-well Greiner black solid bottom plate. Compounds (23 nL) were transferred via Kalypsys pintool equipped with 1,536-pin array. The plate was incubated for 15 min at room temperature, followed by the addition of 1 uL substrate to start the reaction. The plate was then centrifuged at 1000 rpm for 15 seconds, and the fluorescence intensity recorded on a ViewLux High-throughput CCD imager (Perkin-Elmer) using standard BODIPY optics (525 nm excitation and 598 nm emission). The plate was then incubated for 30 minutes, and a second read on the ViewLux was performed. The fluorescence intensity difference over the 30-minute period was used to calculate the respective reaction rate for each well.
For `Cc1ccc(/C=C(\C#N)C(=O)Nc2cccc3ncccc23)o1`, the Potency was 26.4 µM (active). With `NC(=O)c1c(NC(=O)CSc2nnc(-c3ccco3)n2N)sc2c1CCCC2` the Potency was 14.8 µM (active). With `OCCN1CCN(C(=S)c2ccc(-c3ccccc3)cc2)CC1` the Potency was 14.8 µM (active). In the case of `CCCOC(=O)Nc1sc2c(c1C(=O)OCC)CCC2`, the Potency is reported as 29.6 µM (active). For `FC(F)(F)C1CCCN(c2nsc3ccccc23)C1` (configuration not stated), the Potency was 2.1 µM (active). For `COc1ccc(OCc2nnc3n2N=C(c2ccccc2)C(CC(=O)O)S3)cc1` (configuration not stated), the Potency was 2.35 µM (active). For `c1ccc(-c2nc(NCc3ccco3)c3ccccc3n2)cc1`, the Potency was “inactive”. `CC(C)(C)c1nnc(NC(=O)C2c3ccccc3Oc3ccccc32)s1` was tested, and the Potency was 4.69 µM (active). `Cc1nn2c(c1-c1ccccc1)N=C(c1ccco1)CC2c1ccccc1` (configuration not stated) was tested, and the Potency was 37.3 µM (active). `Cc1ccc(NC(=O)c2c(NC(=O)CCC(=O)O)sc3c2CCCCC3)cc1` was tested, and the Potency was 14.8 µM (active). In the case of `O=c1[nH]c2ccccc2n2c(-c3ccccc3)nnc12`, the Potency is reported as 2.1 µM (active). `CCC(c1nnnn1Cc1ccco1)N(Cc1cc2cc(OC)ccc2[nH]c1=O)C1CCCCC1` (configuration not stated) was tested, and the Potency was 9.37 µM (active).

From PubChem BioAssay AID2701 (National Center for Advancing Translational Sciences (NCATS), 2010)
Potency is the fitted concentration of half-maximal effect.
